Experimental data published in PubChem BioAssay AID778 (Sanford-Burnham Center for Chemical Genomics, 2007).
Out of some 96,000 compounds screened, about 20,000 (21%) were called active. Only a sample is shown. A number with no mark means an inactive call.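 Rule for the calls: active = CYP2C19 inhibition above a set limit at 5 µM in the primary screen (cut at about 50% in these data); inactive = the rest.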

target: Cytochrome P450 2C19 (Homo sapiens) (UniProt P33261); assay: blockers of cytochrome P450 2C19 activity – biochemical, luminescence, ADME assay, primary screen (AID 778); details: CYP2C19 Supersomes, luciferin-H EGE luminescence, 30 min; at 5 µM; stronger effect = higher value;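 note: plate controls were negative control wells for no effect and 2.5 mM tranylcypromine positive control for full effect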
Sequence (P33261 whole entry, looked up): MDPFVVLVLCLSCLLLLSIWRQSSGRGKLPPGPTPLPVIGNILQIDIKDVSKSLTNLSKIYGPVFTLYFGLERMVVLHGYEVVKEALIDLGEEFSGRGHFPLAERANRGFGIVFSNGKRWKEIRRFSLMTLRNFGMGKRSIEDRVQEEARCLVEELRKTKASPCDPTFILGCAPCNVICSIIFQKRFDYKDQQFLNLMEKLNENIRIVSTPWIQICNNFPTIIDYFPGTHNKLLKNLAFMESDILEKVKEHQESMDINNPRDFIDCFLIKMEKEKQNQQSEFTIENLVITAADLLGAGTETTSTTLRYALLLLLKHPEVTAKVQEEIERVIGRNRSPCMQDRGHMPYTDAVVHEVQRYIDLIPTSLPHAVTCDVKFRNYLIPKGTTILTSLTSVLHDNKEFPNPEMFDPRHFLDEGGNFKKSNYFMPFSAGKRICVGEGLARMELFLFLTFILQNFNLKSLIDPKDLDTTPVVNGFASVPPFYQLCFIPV

First: Cc1cccc(C(=O)Nc2nnc(Cc3c[nH]c4ccccc34)s2)c1
Second: Cc1cccc(NC(=O)c2ccc3ccccc3n2)n1
The inhibition of the first is lower: 8.7% for the first, 22.7% for the second.

Going from `CC(=O)c1cc2c(cc1NC(=O)CN1CCCCCC1)OCO2` to `O=C(Nc1ccc(S(=O)(=O)N2CCCC2)cc1Cl)C1=COCCO1`, the inhibition rises from 15.4% to 16.2%.

First: CCN(CC)c1ccc(C2C3CCCCC3(O)CCN2CC(=O)Nc2ccccc2)cc1 (stereo not drawn)
Second: CCCNC(=O)Nc1ccccc1C(=O)Nc1ccc(OC)cc1
The inhibition of the first is lower: 21.9% for the first, 40.1% for the second.

First: CC(=O)NC(C)(C)C1CC=C(C)/C(=N\O)C1 (stereo not drawn)
Second: CC(=O)Nc1ccc(S(=O)(=O)N2CCCC2C(=O)O)cc1 (stereo not drawn)
The inhibition of the first is higher: 2.5% for the first, -6.9% for the second.

First: O=C(CSc1nnc(Cn2cnc3ccccc32)o1)c1ccccc1
Second: COc1c(O)cccc1-c1nnn(CCC(=O)OCC(=O)c2ccccc2)n1
The inhibition of the first is lower: 6.9% for the first, 19.5% for the second.

Compared with `O=C(O)CCC(=O)NCc1ccc2[nH]c3c(c2c1)CCCC3`, `O=C(O)CCC(=O)Nc1ccc(N2CCOCC2)cc1` is higher in inhibition: -16.4% for the first, -9% for the second.

Compared with `CN=C1S/C(=C\c2ccc(Sc3ccc(Cl)cc3)o2)C(=O)N1C`, `CSc1ccccc1-c1nnc(-c2ccc(Cl)cc2)o1` is lower in inhibition: 7.4% for the first, -15.2% for the second.

Compared with `CCN1C(=O)/C(=C\N2CCN(c3ccccc3)CC2)SC1=S`, `COc1ccc(CCn2nnnc2C(c2ccccc2)N2CCN(C)CC2)cc1OC` (stereo not drawn) is lower in inhibition: 17.4% for the first, 2.7% for the second.

First: Cc1cc(NC(=O)CCC2COc3ccccc3O2)no1 (stereo not drawn)
Second: Cc1cccc(NC(=O)COc2ccccc2C)n1
The inhibition of the first is lower: 23.1% for the first, 32% for the second.

First: COc1ccc(NC(=O)CCNC(=O)Cn2ccc3ccccc3c2=O)c(OC)c1
Second: COc1ccc(OCCCON2C(=O)c3ccccc3C2=O)cc1
The inhibition of the first is lower: -2.7% for the first, 26.4% for the second.

First: CCCSC(=S)NC1CCS(=O)(=O)C1 (stereo not drawn)
Second: CCOC(=O)c1[nH]cnc1C(=O)NC1CCCCC1
The inhibition of the first is lower: 13.9% for the first, 18.3% for the second.

Compared with `Cc1cccc(-n2ncc3c(N4CCc5ccccc54)ncnc32)c1`, `Clc1cccc(-c2nc3nc4ccccc4nc3n2Cc2ccco2)c1` is lower in inhibition: 6.2% for the first, 1.8% for the second.

First: COc1ccccc1-c1nc(C(F)(F)F)c(OC)o1
Second: COc1ccc(OC)c2c(N)c(C#N)c(C(F)(F)C(F)(F)F)nc12
The inhibition of the first is higher: -4.3% for the first, -11.1% for the second.

First: COc1ccc(-c2cn(-c3ccc(C)cc3)c(=O)n2CC(=O)Nc2ccc(OC)c(OC)c2)cc1
Second: COc1ccc(CCn2c(-c3ccco3)nc3nc4ccccc4nc32)cc1OC
The inhibition of the first is lower: 16.2% for the first, 16.7% for the second.

Going from `O=C(O)c1cscn1` to `N#C/C(=C1/CCCN1)c1ccccn1`, the inhibition rises from -12.7% to -7.3%.

Compared with `N#CC(=C1CCCC1)c1nc(-c2ccc(Cl)cc2)cs1`, `Cn1c(/C(C#N)=C2/CCCCCN2)nc2ccccc21` is higher in inhibition: 43.3% for the first, 47.6% for the second.

First: Oc1ccc(Cl)cc1/C=N/c1nc2ccccc2[nH]1
Second: O=C(OCc1cc2ccccc2[nH]c1=O)c1cccnc1
The inhibition of the first is lower: -20.9% for the first, 25.1% for the second.

First: Cc1ccc(Cn2c(NC(=O)c3ccco3)nc3ccccc32)cc1
Second: CC(C)(C)N1CC(c2nc3ccccc3n2Cc2ccc(F)cc2)CC1=O (stereo not drawn)
The inhibition of the first is lower: -9.7% for the first, 12.1% for the second.

Going from `Cc1ccc2cc(CCNC(=O)c3c(-c4ccccc4Cl)noc3C)c(=O)[nH]c2c1` to `O=C1c2ccccc2C(=O)N1Cc1cc(-c2ccccc2Cl)no1`, the inhibition rises from 21% to 37.2%.

First: Cc1onc(-c2c(Cl)cccc2Cl)c1C(=O)c1c[nH]c(C(=O)NC2CC2)c1
Second: CCN(CC)CCCNC(=O)c1cc(-c2cccc(Cl)c2)on1
The inhibition of the first is higher: 0.9% for the first, -2.7% for the second.

Compared with `C=CCSc1nc2c(c(=O)[nH]1)C(C(C)C)C(C#N)=C(N)O2` (stereo not drawn), `Cc1ccc2nc(SC(C)C(=O)NCc3ccco3)[nH]c2c1` (stereo not drawn) is higher in inhibition: -15.8% for the first, 19.9% for the second.

Going from `Cc1cc(C)c2c(-n3cccc3)c(NC(=O)OCc3ccccc3)sc2n1` to `CCc1nnc(NC(=O)CSc2nnc(COc3ccc(C#N)cc3)n2-c2ccccc2)s1`, the inhibition falls from 4.8% to 4.5%.

First: Cc1cc(Cl)ccc1N1C(=O)CC(SCCC(=O)O)C1=O (stereo not drawn)
Second: COc1c(C)cccc1C(=O)Nc1cc(Cl)ccc1N1CCOCC1
The inhibition of the first is lower: 7.1% for the first, 20.6% for the second.

Going from `COC(=O)Cc1cc(=O)oc2c(C)c(O)ccc12` to `COc1ccc2oc(C)c(NC(C)=O)c2c1`, the inhibition falls from 17.9% to 13.5%.

Compared with `Nc1nnnn1/N=C/c1cccs1`, `Cc1ccc(C(c2nnnn2CS(=O)(=O)c2ccc(C)cc2)N2CCC(C)CC2)cc1` (stereo not drawn) is higher in inhibition: 1.7% for the first, 3.8% for the second.

Going from `CCC(=O)Oc1cccc(C(=O)Nc2ccc(-c3nnc(-c4ccco4)o3)cc2)c1` to `Cc1nc2nc[nH]n2c(=O)c1NC(=O)c1cccc(OCC(C)C)c1`, the inhibition falls from 48.6% to -12.5%.

First: NC(=O)c1nsc(C(=O)N(CC(=O)NCc2ccc(F)cc2)Cc2ccco2)c1N
Second: CCOC(=O)c1cnc(SCC(=O)NCc2ccco2)nc1N
The inhibition of the first is higher: 21.3% for the first, -1.2% for the second.

Compared with `Cc1cc(C(F)(F)F)nn1CC(=O)N1CCCC1`, `FC(F)(F)COc1nc(N2CCCCC2)nc(N2CCNCC2)n1` is lower in inhibition: -1.5% for the first, -9.3% for the second.

First: OC(C#CCN1CCOCC1)(c1ccccc1)C1CCCCC1 (stereo not drawn)
Second: Cc1ccc(N(C(=O)CC2NC(=O)NC2=O)C2(C(=O)NC3CCCC3)CCCCC2)cc1 (stereo not drawn)
The inhibition of the first is higher: 36.7% for the first, -3.8% for the second.

Going from `O=C(COC(=O)C12CC3CC(CC(C3)C1)C2)NCc1ccco1` to `C/C(=N/NC(=O)c1cc(Cl)ccc1O)C12CC3CC(CC(C3)C1)C2`, the inhibition falls from 35.7% to 0.2%.

Compared with `COc1c(Br)cc2c(C)c(C(=O)N3CCOCC3)oc2c1Br`, `CC(=O)Nc1cccc(Oc2cc(C#N)c(C#N)cc2N2CCOCC2)c1` is lower in inhibition: 33.1% for the first, 5.2% for the second.

First: N#C/C(=C\c1ccccc1)c1n[nH]c(Cn2cncn2)n1
Second: COC(=O)C1=C(C)Nc2ncnn2C1c1cccnc1 (stereo not drawn)
The inhibition of the first is higher: 23.3% for the first, -0.3% for the second.

Compared with `CN(Cc1ccccc1)c1nc2c(c(=O)[nH]c(=O)n2C)n1CCSc1nc2ccccc2[nH]1`, `Cc1ccc(S/C(=N\S(=O)(=O)c2ccc(Cl)cc2)c2ccccc2)cc1` is lower in inhibition: 38.5% for the first, 24.1% for the second.

Going from `O=C1CC(c2cccc(F)c2)C2=C(CCCC2=O)N1` (stereo not drawn) to `COc1ccc(NC(=O)c2c(C)oc3c2CCCC3)cc1`, the inhibition rises from 8.1% to 24.5%.

Compared with `O=[N+]([O-])c1ccccc1NCc1ccc(Cl)cc1`, `O=C(Nc1ccc(Br)c2cccnc12)c1ccc(Cn2cc([N+](=O)[O-])cn2)o1` is lower in inhibition: 21% for the first, 20.2% for the second.

Going from `Fc1c(F)c(C(F)(F)F)c(F)c(F)c1N1CCN(c2ccc3nnc(C(F)(F)F)n3n2)CC1` to `Cc1ccc(Cc2c(C)nc3nc(SCC(=O)NCCN4CCOCC4)nn3c2C)cc1`, the inhibition falls from 0.5% to -3.1%.

Compared with `CCOc1ccc(CNC(=O)C2CCC(=O)N2C2CCCC2)cc1OC` (stereo not drawn), `CCOc1ccc(NS(=O)(=O)c2ccc(OCC(=O)NCCCOC)cc2)cc1` is higher in inhibition: -0.1% for the first, 2.3% for the second.

Compared with `Brc1ccc(C2=CC(c3ccco3)n3ncnc3N2)cc1` (stereo not drawn), `COc1ccc(-c2cc3nc(C)c(CCC(=O)NC(C)CCc4ccco4)c(C)n3n2)c(OC)c1` (stereo not drawn) is lower in inhibition: 33% for the first, 30.5% for the second.

Compared with `CCCCNC(=O)OC(C)CNC(=O)OC` (stereo not drawn), `COc1ccc(NS(=O)(=O)c2ccc(NC(=S)NC(=O)CC(C)C)cc2)cc1` is higher in inhibition: 2.3% for the first, 25.1% for the second.

In the case of `Cc1ccc(NC(=O)CN2CCC3(O)CCCCC3C2c2ccc3c(c2)OCO3)c(C)c1` (stereo not drawn), the inhibition is reported as 63.9% (active).
`COc1ccc(NC(=O)CC2COc3ccccc3O2)c(OC)c1` (stereo not drawn) was tested, and the inhibition was 85.5% (active).
In the case of `FC(F)(F)c1cnc(Oc2ccccc2-c2nnc(-c3ccc(Cl)cc3)o2)c(Cl)c1`, the inhibition is reported as 66.1% (active).
In the case of `N#C/C(=C1\CCCN1)c1nc(-c2ccccc2)cs1`, the inhibition is reported as 54.2% (active).
For `N#CC(=C1SC=CS1)c1nc(-c2ccccc2)cs1`, the inhibition was 65.1% (active).
`C=CCn1c(C2CC(=O)N(c3ccc(C)cc3)C2)nc2ccccc21` (stereo not drawn) was tested, and the inhibition was 76.7% (active).
In the case of `Cc1onc(-c2ccccc2Cl)c1C(=O)OCC(=O)c1ccccc1`, the inhibition is reported as 58.1% (active).
For `Cc1onc(-c2ccccc2Cl)c1C(=O)NCCn1ccc2ccccc21`, the inhibition was 83.5% (active).
With `CCCOc1cccc(C(=O)Nc2nnn(CCC)n2)c1` the inhibition was 57.8% (active).
`COC(=O)C(C(=O)Nc1cccc(C)n1)C1CCCCCC1` (stereo not drawn) was tested, and the inhibition was 80.7% (active).
With `Cc1cc(C(=O)OCC(=O)NCc2ccco2)c(C)n1-c1ccccc1` the inhibition was 71.8% (active).
`CCOC(=O)C1=C(CNC2CCCCC2)NC(=O)NC1c1cc(C)ccc1C` (stereo not drawn) was tested, and the inhibition was 97.1% (active).
With `CSc1ccc(S(=O)(=O)NCc2ccc(Cl)cc2)cc1` the inhibition was 78.2% (active).
`COc1ccc(C(c2nnnn2Cc2cccs2)N2CCN(c3ccccc3)CC2)cc1OC` (stereo not drawn) was tested, and the inhibition was 69.8% (active).
For `CCC(C)n1c(-c2cc(OC)c(OC)c(OC)c2)nc2nc3ccccc3nc21` (stereo not drawn), the inhibition was 92.6% (active).
For `Clc1ccc2c(c1)C1=C(C(c3ccncc3)O2)C(c2ccc(Br)cc2)n2ncnc2N1` (stereo not drawn), the inhibition was 86.1% (active).
In the case of `COC(=O)COc1ccc(S(=O)(=O)Nc2ccc(NC(C)=O)cc2)cc1`, the inhibition is reported as 69.1% (active).
For `CC(=O)Nc1ccc(S(=O)(=O)Nc2ccc(N3CCOCC3)c(F)c2)cc1`, the inhibition was 93.5% (active).
In the case of `COc1ccc(S(=O)(=O)Nc2ccc3oc(C)c(C(C)=O)c3c2)cc1`, the inhibition is reported as 67.4% (active).
With `CC(=O)Nc1ccc(N2CCOCC2)c(C(=O)Nc2cccc(C)c2)c1` the inhibition was 53.3% (active).
